“And” between values parts separate entries of the source, which are not always exact repeats. Equal values may be shown once. Records with an inconclusive call do not appear. The source made the active and inactive calls. Unless noted, calls come from the whole dose curve.
Key:
[1] = molecular target: Estrogen receptor (Homo sapiens) (UniProt P03372); assay: qHTS assay for small molecule antagonists of estrogen receptor alpha signaling (AID 588513; active = well fitted curve in the direction sought with a large enough effect in the signal ratio, with a control signal flat, not every such curve was filed as active; the % refers to the signal ratio; note: potency is the fitted concentration of half-maximal effect)
How it was run: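 Beta-lactamase reporter, antagonist mode, HEK 293 GripTite cells; 0.5nM E2 stimulus, 18 h, 37 C; CCF4 dye 2 h RT; fluorescence. IC50 and efficacy from Hill fits, normalized to E2 and DMSO.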

[2] = molecular target: Estrogen receptor (Homo sapiens) (UniProt P03372); assay: qHTS assay for small molecule agonists of estrogen receptor alpha signaling (AID 588514);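 note: 0% = vehicle only and 100% = reference agonist; nearly all actives have a fitted effect of over 70% in size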
How it was run: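 Efficacy is expressed against 20 nM 17-beta-estradiol (100%) and DMSO basal (0%); EC50 from Hill equation. Assay: beta-lactamase reporter in ER-alpha-UAS-bla HEK 293 cells, 18 h compound incubation, CCF4 detection.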

[3] = molecular target: Glucocorticoid receptor (Homo sapiens) (UniProt P04150); assay: qHTS assay for small molecule agonists of glucocorticoid receptor signaling (AID 588532; active = well fitted curve in the direction sought with a large enough effect in the signal ratio, with a control signal flat; the % refers to the signal ratio;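 note: 100% = dexamethasone at 0.1 µM and 0% = DMSO only wells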); conditions: HeLa MMTV-bla, beta-lactamase ratio, agonist, 18 h; stronger effect = higher value; percent of dexamethasone control, DMSO zero
How it was run: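 Using MMTV-bla HeLa cells in medium with 1% stripped FBS and 25 mM HEPES, compounds were titrated and incubated overnight-length (18 h). Beta-lactamase cleavage of CCF4 was quantified by dual-emission fluorescence.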

[4] = molecular target: Glucocorticoid receptor (Homo sapiens) (UniProt P04150); assay: qHTS assay for small molecule antagonists of glucocorticoid receptor signaling (AID 588533; active = well fitted inhibition curve with a large enough effect in the signal ratio, with a control signal flat, not every such curve was filed as active; the % refers to the signal ratio;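 note: cells stimulated with 2 nM dexamethasone as agonist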; note: potency is the fitted concentration of half-maximal effect)
How it was run: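 Antagonist-mode qHTS: compound titrations added to GRE-bla HeLa cells, then dexamethasone 2 nM final; 18 h, 37 C. CCF4 FRET fluorescence normalized to dexamethasone and DMSO; IC50 from Hill fit.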

[5] = qHTS assay for small molecule antagonists of peroxisome proliferator-activated receptor delta signaling (AID 588535; active = well fitted inhibition curve with a large enough effect in the signal ratio, with a control signal flat, not every such curve was filed as active; the % refers to the signal ratio;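 for max response: cells co-treated with a PPAR-delta agonist as stimulator during compound exposure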); conditions: HEK293T PPARd-UAS-bla, beta-lactamase FRET ratio, 18 h; 460 nm channel
How it was run: (§1)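 Titrations were run on PPAR-delta-UAS-bla HEK293T cells in charcoal/dextran-stripped serum, incubated 18 h at 37 C. CCF4 fluorescence (460/530 nm) after 2 h RT; Hill equation yields IC50 and maximal response.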

[6] = molecular target: Peroxisome proliferator-activated receptor delta (Homo sapiens) (UniProt Q03181); assay: as above
How it was run: as §1

[7] = molecular target: Peroxisome proliferator-activated receptor gamma (Homo sapiens) (UniProt P37231); assay: qHTS assay for small molecule agonists of peroxisome proliferator-activated receptor gamma signaling (AID 588536; active = well fitted curve in the direction sought with a large enough effect in the signal ratio, with a control signal flat, not every such curve was filed as active; the % refers to the signal ratio;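 note: 0% = DMSO basal wells and 100% = rosiglitazone at 2 µM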)
How it was run: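 Beta-lactamase reporter read-out: CCF4 fluorescence (ex 405, em 460/530 nm) after 2 h at RT. HEK293 GeneBLAzer cells were treated for 16 h at 37 C. Hill fits gave EC50 and efficacy versus 2 uM rosiglitazone (100%) and DMSO (0%).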

[8] = molecular target: Peroxisome proliferator-activated receptor gamma (Homo sapiens) (UniProt P37231); assay: qHTS assay for small molecule antagonists of peroxisome proliferator-activated receptor gamma signaling (AID 588537; active = well fitted inhibition curve with a large enough effect in the signal ratio, with a control signal flat, not every such curve was filed as active; the % refers to the signal ratio;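 note: reporter cells co-stimulated with 50 nM rosiglitazone agonist during compound treatment; % of control where 0% means no effect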)
How it was run: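 Antagonist-mode β-lactamase reporter screen run as a titration series. HEK293 PPARγ-UAS-bla cells are stimulated with rosiglitazone (50 nM final) for 16 h, then CCF4 is read at 460/530 nm. Data are scaled between DMSO and rosiglitazone and fitted to the Hill equation.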

[9] = molecular target: Androgen receptor (Homo sapiens) (UniProt P10275); assay: qHTS assay for small molecule agonists of androgen receptor signaling (AID 588515; active = well fitted curve in the direction sought with a large enough effect in the signal ratio, with a control signal flat; the % refers to the signal ratio; note: potency is the fitted concentration of half-maximal effect; for activation: % is set by controls: 0 for no effect and ±100 for the full control effect); conditions: AR-UAS-bla HEK293, beta-lactamase ratio, agonist 16 h; activation: stronger effect = higher value
How it was run: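 Stimulation of an AR-responsive β-lactamase reporter in GripTite HEK293 cells was measured after 16 h compound exposure at 37 °C, via CCF4 fluorescence after 2 h RT. EC50 from Hill fits, normalized to R1881 at 30 nM.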

[10] = molecular target: Androgen receptor (Homo sapiens) (UniProt P10275); assay: qHTS assay for small molecule antagonists of androgen receptor signaling (AID 588516; active = well fitted curve in the direction sought with a large enough effect in the signal ratio, with a control signal flat, not every such curve was filed as active; the % refers to the signal ratio; note: % is set by controls: 0 for no effect and ±100 for the full control effect)
How it was run: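 HEK293 AR-UAS-bla cells, 10% dialyzed FBS medium; cpd titration + R1881 10 nM final, 16 h 37 C; CCF4 2 h RT; FRET ratio; IC50/efficacy via Hill fit.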

Estrogen receptor (Homo sapiens), sequence (P03372 whole entry, looked up): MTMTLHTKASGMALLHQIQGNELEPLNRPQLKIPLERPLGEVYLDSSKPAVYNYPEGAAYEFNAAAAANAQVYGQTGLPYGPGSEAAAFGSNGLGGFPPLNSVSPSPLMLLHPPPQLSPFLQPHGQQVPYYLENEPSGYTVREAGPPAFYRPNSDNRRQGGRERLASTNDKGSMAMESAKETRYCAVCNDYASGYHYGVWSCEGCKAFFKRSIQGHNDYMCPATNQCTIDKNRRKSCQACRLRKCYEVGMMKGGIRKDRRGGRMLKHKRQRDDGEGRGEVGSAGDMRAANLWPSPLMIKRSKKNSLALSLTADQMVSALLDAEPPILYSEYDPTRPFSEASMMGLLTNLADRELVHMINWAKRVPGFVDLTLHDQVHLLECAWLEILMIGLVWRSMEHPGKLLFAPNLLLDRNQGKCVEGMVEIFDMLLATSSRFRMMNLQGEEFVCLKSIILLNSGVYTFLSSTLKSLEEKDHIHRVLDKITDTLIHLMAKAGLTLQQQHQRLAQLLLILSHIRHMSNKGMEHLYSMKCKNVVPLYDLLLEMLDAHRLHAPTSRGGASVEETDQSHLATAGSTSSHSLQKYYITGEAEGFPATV
Peroxisome proliferator-activated receptor delta (Homo sapiens), sequence (Q03181 whole entry, looked up): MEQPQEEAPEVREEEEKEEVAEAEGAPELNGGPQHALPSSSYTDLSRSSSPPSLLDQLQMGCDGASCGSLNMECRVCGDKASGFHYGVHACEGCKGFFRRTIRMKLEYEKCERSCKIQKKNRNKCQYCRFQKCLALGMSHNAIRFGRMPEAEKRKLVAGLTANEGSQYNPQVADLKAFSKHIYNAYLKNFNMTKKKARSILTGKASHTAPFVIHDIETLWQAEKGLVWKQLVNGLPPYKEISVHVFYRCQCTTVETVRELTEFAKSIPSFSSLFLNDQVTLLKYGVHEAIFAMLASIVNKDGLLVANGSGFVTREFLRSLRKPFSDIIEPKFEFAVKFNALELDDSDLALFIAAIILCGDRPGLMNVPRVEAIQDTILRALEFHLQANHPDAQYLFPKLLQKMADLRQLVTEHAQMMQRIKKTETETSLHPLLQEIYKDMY
Androgen receptor (Homo sapiens), sequence (P10275 whole entry, looked up): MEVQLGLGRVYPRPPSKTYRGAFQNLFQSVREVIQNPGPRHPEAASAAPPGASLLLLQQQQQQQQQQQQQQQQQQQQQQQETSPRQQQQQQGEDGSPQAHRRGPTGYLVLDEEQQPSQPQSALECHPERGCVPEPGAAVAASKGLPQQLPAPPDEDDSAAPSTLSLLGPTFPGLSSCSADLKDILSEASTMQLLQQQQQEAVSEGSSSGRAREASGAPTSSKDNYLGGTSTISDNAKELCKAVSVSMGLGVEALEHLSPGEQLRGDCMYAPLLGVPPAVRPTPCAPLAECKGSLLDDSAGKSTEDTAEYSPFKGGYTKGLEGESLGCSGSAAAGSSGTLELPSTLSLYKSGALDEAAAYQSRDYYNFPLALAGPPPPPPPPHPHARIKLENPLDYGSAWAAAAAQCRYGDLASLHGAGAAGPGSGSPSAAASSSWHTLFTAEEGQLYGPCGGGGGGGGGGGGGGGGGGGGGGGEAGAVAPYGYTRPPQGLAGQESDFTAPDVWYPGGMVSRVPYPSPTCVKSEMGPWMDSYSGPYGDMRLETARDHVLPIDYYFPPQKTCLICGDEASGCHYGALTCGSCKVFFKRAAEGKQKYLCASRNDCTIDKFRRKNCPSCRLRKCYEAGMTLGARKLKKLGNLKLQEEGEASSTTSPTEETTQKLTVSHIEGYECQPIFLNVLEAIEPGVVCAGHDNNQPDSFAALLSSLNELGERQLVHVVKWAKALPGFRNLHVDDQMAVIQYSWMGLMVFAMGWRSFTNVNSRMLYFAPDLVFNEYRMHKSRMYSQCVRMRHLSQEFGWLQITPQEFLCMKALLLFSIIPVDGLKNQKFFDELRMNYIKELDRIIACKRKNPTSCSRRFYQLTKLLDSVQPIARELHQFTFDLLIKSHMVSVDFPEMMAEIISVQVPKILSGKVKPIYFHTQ
Glucocorticoid receptor (Homo sapiens), sequence (P04150 whole entry, looked up): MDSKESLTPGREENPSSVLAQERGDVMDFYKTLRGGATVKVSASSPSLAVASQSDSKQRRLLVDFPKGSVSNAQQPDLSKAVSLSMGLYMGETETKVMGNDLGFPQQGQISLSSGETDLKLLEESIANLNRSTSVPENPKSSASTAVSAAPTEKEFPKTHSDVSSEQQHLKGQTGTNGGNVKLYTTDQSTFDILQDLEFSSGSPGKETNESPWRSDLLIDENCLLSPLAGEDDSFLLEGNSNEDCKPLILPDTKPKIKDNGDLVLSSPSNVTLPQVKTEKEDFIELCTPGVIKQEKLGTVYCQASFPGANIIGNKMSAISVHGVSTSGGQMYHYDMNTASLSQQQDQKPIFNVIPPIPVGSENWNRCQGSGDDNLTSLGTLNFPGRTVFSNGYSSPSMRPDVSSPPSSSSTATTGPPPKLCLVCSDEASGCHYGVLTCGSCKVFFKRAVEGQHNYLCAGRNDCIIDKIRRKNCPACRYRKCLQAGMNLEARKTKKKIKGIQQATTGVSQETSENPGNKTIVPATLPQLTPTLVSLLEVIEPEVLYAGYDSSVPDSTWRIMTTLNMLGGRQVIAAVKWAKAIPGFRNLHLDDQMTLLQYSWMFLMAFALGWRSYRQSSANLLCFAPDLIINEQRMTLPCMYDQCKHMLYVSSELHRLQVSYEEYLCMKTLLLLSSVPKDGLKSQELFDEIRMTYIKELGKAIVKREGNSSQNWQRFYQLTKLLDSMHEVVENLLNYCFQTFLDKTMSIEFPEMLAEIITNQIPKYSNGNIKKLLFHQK
Peroxisome proliferator-activated receptor gamma (Homo sapiens), sequence (P37231 whole entry, looked up): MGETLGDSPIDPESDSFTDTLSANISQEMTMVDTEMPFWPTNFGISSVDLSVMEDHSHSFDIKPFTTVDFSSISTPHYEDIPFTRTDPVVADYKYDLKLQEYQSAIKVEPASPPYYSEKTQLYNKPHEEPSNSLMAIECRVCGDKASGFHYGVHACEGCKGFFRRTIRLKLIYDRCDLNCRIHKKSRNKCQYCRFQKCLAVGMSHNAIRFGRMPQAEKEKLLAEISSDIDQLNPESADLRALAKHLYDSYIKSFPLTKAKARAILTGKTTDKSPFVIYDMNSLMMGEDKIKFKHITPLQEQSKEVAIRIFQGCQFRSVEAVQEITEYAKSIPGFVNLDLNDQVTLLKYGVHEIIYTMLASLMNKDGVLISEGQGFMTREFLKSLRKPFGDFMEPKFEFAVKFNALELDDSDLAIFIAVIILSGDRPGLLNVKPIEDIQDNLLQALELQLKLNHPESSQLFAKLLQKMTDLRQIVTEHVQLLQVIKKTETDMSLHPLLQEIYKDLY

O=c1[nH]cnc2[nH]ncc12
-19.9%: max response [5]
inactive: Potency [1] | outcome [2] | activation [3] 1.38% | Potency [4] | outcome [6] | outcome [7] | outcome [8]

CC(C)(Sc1ccc(CCN(CCCCC2CCCCC2)C(=O)NC2CCCCC2)cc1)C(=O)O
active: Potency [1] 15.8 µM [inhibitor] | Potency [4] 20 µM
inactive: activation [9] -10.8% | outcome [10]

NS(=O)(=O)c1cc2c(cc1Cl)NC=NS2(=O)=O
-29%: max response [5]
inactive: Potency [1] | outcome [2] | outcome [6] | outcome [7] | outcome [8]

Cc1[nH]c(=O)c(C#N)cc1-c1ccncc1
inactive: outcome [8]

O=C1CCC(N2C(=O)c3ccccc3C2=O)C(=O)N1 (stereo not given)
27.4%: max response [5]
inactive: activation [3] -2.05% | Potency [4] | outcome [6] | outcome [7] | outcome [8]

NC(=O)c1cnccn1
inactive: Potency [1] | outcome [2] | activation [3] -2.74% and -4.57% | Potency [4] | outcome [6] | outcome [7] | outcome [8]
33.3%: max response [5]

COc1ccc2nc(S(=O)Cc3ncc(C)c(OC)c3C)[nH]c2c1 (stereo not given)
inactive: outcome [7] | outcome [8]

CCCC(CCC)C(=O)O
inactive: Potency [1] | outcome [2] | activation [3] 0.686% and -7.28% and -7.7% | Potency [4] | outcome [7] | outcome [8]

CC(=O)Oc1ccccc1C(=O)O
inactive: Potency [1] | outcome [2] | activation [9] -3.22% and 7.95% | outcome [10] | activation [3] 0.393% and 3.49% | Potency [4] | outcome [7] | outcome [8]

Cc1ccccc1C(OCCN(C)C)c1ccccc1 (stereo not given)
inactive: Potency [1] | activation [3] 2.67% | Potency [4] | outcome [6] | outcome [7] | outcome [8]
-16.5%: max response [5]

NC(N)=NC(=O)c1nc(Cl)c(N)nc1N
inactive: outcome [2] | activation [3] 0.0438% | outcome [7]

C[C@]12CCC(=O)C=C1CC[C@@H]1[C@@H]2[C@@H](O)C[C@@]2(C)[C@H]1CC[C@]2(O)C(=O)CO
inactive: Potency [4] | outcome [6] | outcome [7] | outcome [8]
active: Potency [9] 0.0141 µM
46.7%: max response [5]

O=NN(CCCl)C(=O)NCCCl
inactive: outcome [2] | activation [9] 15.8% | outcome [10] | activation [3] 14.4% | Potency [4] | outcome [6] | outcome [7]
85.8%: max response [5]

NC[C@H](O)c1ccc(O)c(O)c1
inactive: activation [3] -3.45% | Potency [4] | outcome [6] | outcome [7] | outcome [8]
-17.3%: max response [5]

Cn1cnc([N+](=O)[O-])c1Sc1ncnc2nc[nH]c12
inactive: Potency [1] | outcome [2] | activation [3] -7.04% and 6.25% | Potency [4] | outcome [7] | outcome [8]

Reference: PubChem BioAssay (NCATS)
